# Source: PubChem BioAssay
# Values without a mark were called inactive. For part of these data: Measured potencies and affinities stand elsewhere. Active and inactive are the calls of the source. Unless noted, the rule behind the calls is not given here.
# Key:
# [1] = antimalarial activity against Dd2 strain (AID 2302;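 active = growth inhibition above 50% at the single 2 µM test dose, taken to imply half-maximal potency below 2 µM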;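 note: 0% = DMSO untreated growth and 100% = chloroquine plus artemisinin killed control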); conditions: P. falciparum Dd2 in RBCs, LDH growth readout, 72 h; at 2 µM; stronger effect = higher value
# [2] = HepG2 cytotoxicity, primary screen, cytotoxicity control for P. falciparum antimalarial project, cell-based, ATP luminescence (AID 2303;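 active = inhibition above 50%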;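 note: 0% = DMSO wells and 100% = digitonin-killed cells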); conditions: HepG2 viability, 24-48 h, at 10 µM, stronger effect = higher value
# [3] = target: L-lactate dehydrogenase (Plasmodium falciparum (isolate CDC / Honduras)) (UniProt Q27743); experiment: PfLDH activity inhibition – cell lysate, 3D7 strain, counter-screen for P. falciparum growth inhibition project (AID 2304);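 note: 0% = vehicle and 100% = reference inhibitor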; conditions: P. falciparum 3D7 crude extract, LDH APAD/NBT absorbance; at 2 µM; stronger effect = higher value
# [4] = inhibition of 3D7 malaria parasite growth – strain 3D7 (AID 2306);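 note: 0% = DMSO wells and 100% = chloroquine plus artemisinin control wells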; conditions: P. falciparum 3D7 erythrocytic growth, LDH absorbance, 72 h; at 2 µM; stronger effect = higher value
# [5] = target: Calcium-dependent protein kinase 1 (Plasmodium falciparum (isolate 3D7)) (UniProt P62344); experiment: PfCDPK1 kinase inhibitors, biochemical, TCAMS library (AID 1159585; cut-off not given, nearly all actives have IC50 up to about 0.98 µM;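 note: inhibitors leave more ATP so luminescence rises with inhibition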); conditions: recombinant PfCDPK1, Kinase-Glo ATP depletion luminescence
# [6] = target: Plasmodium falciparum protein kinase 6 (PK6, PF3D7_1337100) (UniProt Q8IDW1); experiment: PfPK6 kinase inhibitors, biochemical, TCAMS library (AID 1159586); conditions: recombinant PfPK6, Kinase-Glo ATP depletion luminescence
# [7] = target: Protein kinase 7 (PK7), Plasmodium falciparum 3D7 (PF3D7_0213400) (UniProt Q7YTF7); experiment: inhibition of Plasmodium PK7 catalytic activity – biochemical, TCAMS antimalarial set, Kinase-Glo luminescence (AID 1159587); conditions: recombinant PfPK7, Kinase-Glo ATP depletion luminescence
# [8] = target: Calcium-dependent protein kinase 4 (Plasmodium falciparum (isolate 3D7)) (UniProt Q8IBS5); experiment: PfCDPK4 kinase inhibitors, biochemical, TCAMS library (AID 1159588; cut-off not given, nearly all actives have IC50 up to about 0.91 µM); conditions: recombinant PfCDPK4, Kinase-Glo ATP depletion luminescence
# Sequence of Calcium-dependent protein kinase 4 (Plasmodium falciparum (isolate 3D7)) (Q8IBS5 whole entry, looked up): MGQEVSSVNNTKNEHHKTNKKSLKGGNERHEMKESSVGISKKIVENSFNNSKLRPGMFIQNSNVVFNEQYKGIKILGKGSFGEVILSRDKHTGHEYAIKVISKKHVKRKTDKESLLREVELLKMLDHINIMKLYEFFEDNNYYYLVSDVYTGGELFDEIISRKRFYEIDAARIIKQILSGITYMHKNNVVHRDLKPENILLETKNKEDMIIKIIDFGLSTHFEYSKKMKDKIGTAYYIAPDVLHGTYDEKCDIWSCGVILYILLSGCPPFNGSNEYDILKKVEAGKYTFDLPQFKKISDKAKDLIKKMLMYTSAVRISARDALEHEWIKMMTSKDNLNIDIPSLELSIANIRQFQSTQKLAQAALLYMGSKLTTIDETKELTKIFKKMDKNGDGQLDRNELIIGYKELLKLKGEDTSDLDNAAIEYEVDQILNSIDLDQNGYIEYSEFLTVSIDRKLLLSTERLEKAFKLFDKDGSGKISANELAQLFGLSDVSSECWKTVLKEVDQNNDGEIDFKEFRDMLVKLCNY
# Sequence of Plasmodium falciparum protein kinase 6 (PK6, PF3D7_1337100) (Q8IDW1 1-305): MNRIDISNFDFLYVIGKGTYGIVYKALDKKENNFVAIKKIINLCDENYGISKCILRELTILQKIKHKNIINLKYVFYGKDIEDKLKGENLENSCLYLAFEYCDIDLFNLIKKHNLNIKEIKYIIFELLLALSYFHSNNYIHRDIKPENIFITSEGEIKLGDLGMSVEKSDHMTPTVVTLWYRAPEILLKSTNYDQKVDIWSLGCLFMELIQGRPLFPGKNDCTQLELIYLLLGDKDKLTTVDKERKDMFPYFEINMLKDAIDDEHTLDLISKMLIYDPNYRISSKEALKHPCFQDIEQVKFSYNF
# Sequence of Calcium-dependent protein kinase 1 (Plasmodium falciparum (isolate 3D7)) (P62344 whole entry, looked up): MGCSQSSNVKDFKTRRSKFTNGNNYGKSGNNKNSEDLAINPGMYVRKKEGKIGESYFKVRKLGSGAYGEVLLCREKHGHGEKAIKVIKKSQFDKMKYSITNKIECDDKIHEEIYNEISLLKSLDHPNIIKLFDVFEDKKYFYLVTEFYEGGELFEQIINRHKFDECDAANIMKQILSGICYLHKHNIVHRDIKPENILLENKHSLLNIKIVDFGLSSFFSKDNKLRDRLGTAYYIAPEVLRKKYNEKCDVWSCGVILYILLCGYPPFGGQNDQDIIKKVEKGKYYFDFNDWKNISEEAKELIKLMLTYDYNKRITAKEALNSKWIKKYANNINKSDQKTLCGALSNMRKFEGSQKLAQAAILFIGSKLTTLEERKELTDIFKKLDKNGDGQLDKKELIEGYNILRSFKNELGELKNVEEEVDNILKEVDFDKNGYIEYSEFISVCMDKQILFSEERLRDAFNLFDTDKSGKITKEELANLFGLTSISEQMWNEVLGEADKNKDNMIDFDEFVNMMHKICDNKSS
# Sequence of L-lactate dehydrogenase (Plasmodium falciparum (isolate CDC / Honduras)) (Q27743 whole entry, looked up): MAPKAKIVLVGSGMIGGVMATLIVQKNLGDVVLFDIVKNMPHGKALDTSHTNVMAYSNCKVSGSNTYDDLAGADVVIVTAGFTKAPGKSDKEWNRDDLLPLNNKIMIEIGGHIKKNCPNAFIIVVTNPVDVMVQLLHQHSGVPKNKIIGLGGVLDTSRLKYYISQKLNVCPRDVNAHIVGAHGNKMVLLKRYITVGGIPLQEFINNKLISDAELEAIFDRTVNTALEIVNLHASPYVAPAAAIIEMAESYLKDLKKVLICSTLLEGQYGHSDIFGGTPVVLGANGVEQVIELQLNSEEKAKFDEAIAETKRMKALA
# Sequence of Protein kinase 7 (PK7), Plasmodium falciparum 3D7 (PF3D7_0213400) (Q7YTF7 1-343): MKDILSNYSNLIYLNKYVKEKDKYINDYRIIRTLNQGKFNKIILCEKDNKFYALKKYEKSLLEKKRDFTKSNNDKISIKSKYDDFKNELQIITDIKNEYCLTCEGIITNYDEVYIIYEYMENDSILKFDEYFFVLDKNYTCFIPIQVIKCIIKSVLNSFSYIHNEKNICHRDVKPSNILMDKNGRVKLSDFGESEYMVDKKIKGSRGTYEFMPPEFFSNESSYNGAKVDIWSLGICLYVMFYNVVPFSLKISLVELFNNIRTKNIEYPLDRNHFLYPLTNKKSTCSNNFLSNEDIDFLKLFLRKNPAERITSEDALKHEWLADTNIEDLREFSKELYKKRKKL
SMILES,growth inhibition [1],inhibition [2],inhibition [3],growth inhibition [4],outcome [5],outcome [6],outcome [7],outcome [8]
NCC(=O)NC12CC3CC(CC(C3)C1)C2,-4%,15%,-2%,87% (active),inactive,inactive,inactive,inactive
CCC(C)NC(=O)Cn1c2ncccc2c(=O)n1-c1ccc(C)cc1 (configuration not stated),63% (active),4%,4%,95% (active),inactive,inactive,inactive,inactive
Cc1ccc(C)c2sc(N3CCN(C(=O)c4ccc([N+](=O)[O-])o4)CC3)nc12,89% (active),-2%,2%,96% (active),inactive,inactive,inactive,inactive
CCCCOc1cc(C)nc2ccc(NC(=O)COCC(=O)Nc3ccc4nc(C)cc(OCCCC)c4c3)cc12,28%,-11%,-3%,90% (active),inactive,inactive,inactive,inactive
c1cc(-c2ccc(CN3CCCC3)cc2)cc(-c2nc3ccccc3[nH]2)c1,52% (active),25%,0%,100% (active),inactive,inactive,inactive,inactive
CC(C)(C)Nc1cc(C2CC2)nc(-c2ccccn2)n1,75% (active),-2%,-1%,88% (active),inactive,inactive,inactive,inactive
N=C(N)c1cc(Cl)cc(NC(=O)Nc2cc(Cl)cc(C(=N)N)c2)c1,92% (active),4%,-7%,92% (active),inactive,inactive,inactive,inactive
CC(=O)N(C)C1CCN(Cc2ccc(-c3cccc(-c4nc5ccc(F)cc5[nH]4)c3)cc2)C1 (configuration not stated),79% (active),28%,6%,100% (active),inactive,inactive,inactive,inactive
COc1ccccc1CN1CCC(CNC(=O)c2cc(-c3cccc(C(F)(F)F)c3)cs2)C1 (configuration not stated),1%,25%,4%,84% (active),inactive,inactive,inactive,inactive
C=CC[C@H](C[C@H](O)[C@H](Cc1ccccc1)NC(=O)c1nn(-c2ccccc2)nc1C)C(=O)NC1CCCCC1,3%,6%,5%,94% (active),inactive,inactive,inactive,inactive
CC(CN(C)C)C(=O)Nc1ccc(-c2ccc(-c3nc4ccc(C(F)(F)F)cc4[nH]3)cc2)cc1 (configuration not stated),93% (active),14%,2%,101% (active),inactive,inactive,inactive,inactive
CC(C)NCc1ccc(-c2ccc(NC(=O)c3ccc(C#N)cc3)cc2)cc1,0%,23%,-2%,90% (active),inactive,inactive,inactive,inactive
Cc1nc2ccc3ccc(CNc4ccc(C(=O)N[C@@H](CCC(=O)O)C(=O)O)c(F)c4)cc3c2c(=O)[nH]1,96% (active),41%,-1%,96% (active),inactive,inactive,inactive,inactive
CCC[C@@H]([C@@H](CC1CCCCC1)C(=O)N[C@H](C(=O)Nc1nccs1)C(C)(C)SCCOCCOCC)N(O)C=O,97% (active),40%,-5%,100% (active),inactive,inactive,inactive,inactive
CC(C)(Oc1c(C2CCN(CCCCNC(=O)c3ccc(-c4ccc(Cl)cc4)cc3)CC2)ccc2c1CCCC2)C(N)=O,5%,100% (active),1%,93% (active),inactive,inactive,inactive,inactive
COc1ccc(C2NCCc3c2[nH]c2ccccc32)cc1CN1CCN(c2ccc(F)cc2)CC1 (configuration not stated),56% (active),37%,-1%,97% (active),inactive,inactive,inactive,inactive
N#Cc1cccc(C(=O)Nc2cccc(-c3ccc(CN4CCC(O)CC4)cc3)c2)c1,2%,15%,1%,86% (active),inactive,inactive,inactive,inactive
FC(F)(F)c1cccc(NC(=S)NN=Cc2ccccn2)c1,99% (active),29%,-7%,100% (active),inactive,inactive,inactive,inactive
Fc1cccc(COc2ccc(Nc3ncnc4cc(/C=C/[C@@H]5CCCN5)sc34)cc2Cl)c1,56% (active),17%,-7%,100% (active),inactive,inactive,inactive,inactive
CCN1CCN(c2ccc(Nc3c4ccccc4nc4ccccc34)cc2)CC1,100% (active),24%,-2%,99% (active),inactive,inactive,inactive,inactive

SMILES,growth inhibition [1],inhibition [2],inhibition [3],growth inhibition [4],outcome [5],outcome [6],outcome [7],outcome [8]
O=C(Nc1ccc2c(c1)CN(Cc1ccc(N3CCCC3)o1)CCC2)c1cncs1,37%,15%,-2%,84% (active),inactive,inactive,inactive,inactive
Cc1c(Cl)cccc1S(=O)(=O)N1CCCCC(c2ccc(C(F)(F)F)cc2)=N1,91% (active),15%,5%,86% (active),inactive,inactive,inactive,inactive
CC(C(=O)N1CCCC1)N1CCN(C(c2ccccc2)c2ccccc2)CC1 (configuration not stated),56% (active),-2%,3%,82% (active),inactive,inactive,inactive,inactive
O=C(/C=C/c1ccc(Cl)c(Cl)c1)NCCCCCN1CCC(NC(=O)NC2CCCCC2)CC1,44%,22%,-1%,96% (active),inactive,inactive,inactive,inactive
CCOC(=O)c1ccc(NC(=O)Nc2ccc(-c3cccc(-c4nc5ccc(F)cc5[nH]4)c3)cc2)cc1,100% (active),98% (active),2%,102% (active),inactive,inactive,inactive,inactive
COc1ccc2nccc([C@@H](O)CN3CCC(NCc4cc5oc(=O)[nH]c5cc4Cl)CC3)c2c1,91% (active),1%,-2%,101% (active),inactive,inactive,inactive,inactive
Brc1ccc(Nc2nc(NCc3ccccc3)c3ccccc3n2)cc1,99% (active),24%,-4%,101% (active),inactive,inactive,inactive,inactive
COc1cc(-c2nc(-c3ccccc3)c(-c3ccccc3)[nH]2)cc(OC)c1O,90% (active),5%,-2%,100% (active),inactive,inactive,inactive,inactive
Cc1nc(C)c(CC(=O)Nc2ccc(-c3cccc(-c4nc5c(C)cccc5[nH]4)c3)cc2)s1,38%,41%,-1%,101% (active),inactive,inactive,inactive,inactive
CCCC(C)NC(=O)[C@H](CC1CCCCC1)NC(=O)c1ccc(O)c(-c2ccc(OC)cc2)c1 (some centres not stated),37%,3%,1%,89% (active),inactive,inactive,inactive,inactive
N#Cc1cccc(Nc2nccc(NCC(O)c3cccc(C(F)(F)F)c3)n2)c1 (configuration not stated),84% (active),4%,-3%,99% (active),inactive,inactive,inactive,inactive
NC(=O)c1ccc(NCC(=O)Nc2cccc(-c3cccc(-c4nc5ccc(F)cc5[nH]4)c3)c2)cc1,32%,15%,-3%,97% (active),inactive,inactive,inactive,inactive
CCCCN(CCCC)CCCN(CCCN(CCCC)CCCC)c1cc(C)nc(Nc2ccc(Br)cc2)n1,98% (active),51% (active),-4%,99% (active),inactive,inactive,inactive,inactive
CC(CNc1ccnc(Nc2ccc3[nH]c(=O)[nH]c3c2)n1)c1ccccc1 (configuration not stated),2%,50% (active),6%,99% (active),inactive,inactive,inactive,inactive
CCCNCc1ccc(-c2ccc(CN(C(=O)c3nn(-c4ccccc4)nc3C)C3CC3)cc2)nc1,-3%,23%,-2%,101% (active),inactive,inactive,inactive,inactive
FC(F)(F)c1ccc2nc(-c3ccc(-c4cccc(CNCc5ccccc5)c4)s3)[nH]c2c1,83% (active),15%,-5%,102% (active),inactive,inactive,inactive,inactive
CCN(CCCN1CCCCC1)c1cc(C)nc(Nc2cc(F)cc(F)c2)n1,64% (active),15%,5%,102% (active),inactive,inactive,inactive,inactive
CCc1cn2c3c(cc(C(=O)N[C@@H](Cc4ccccc4)[C@H](O)CNC4CCOCC4)cc13)N(C)S(=O)(=O)C2,98% (active),13%,-1%,99% (active),inactive,inactive,inactive,inactive
CC(C)(C)NCCN(Cc1ccc(-c2ccc(C(F)(F)F)cc2)cc1)C(=O)Cn1c(SCc2ccc(F)cc2)nc(=O)c2c1CCC2,84% (active),64% (active),0%,97% (active),inactive,inactive,inactive,inactive
